This is an account of results in PubChem BioAssay (Tox21).

Molecules are shown by their SMILES. Inconclusive results are not listed. Entries that show only a call come without a potency. Where a structure was tested more than once in an assay, its records may differ in their call. Active and inactive are the calls of the source. Calls come from the whole dose curve; as a rule, active = well fitted inhibition curve with a large enough effect in the repeat runs; inconclusive = weak or mixed curves; inactive = no such curve, though single readings can be large or run the other way.
Potency is the fitted concentration of half-maximal effect.

Sequence of Cytochrome P450 3A4 (Homo sapiens) (P08684 whole entry, looked up): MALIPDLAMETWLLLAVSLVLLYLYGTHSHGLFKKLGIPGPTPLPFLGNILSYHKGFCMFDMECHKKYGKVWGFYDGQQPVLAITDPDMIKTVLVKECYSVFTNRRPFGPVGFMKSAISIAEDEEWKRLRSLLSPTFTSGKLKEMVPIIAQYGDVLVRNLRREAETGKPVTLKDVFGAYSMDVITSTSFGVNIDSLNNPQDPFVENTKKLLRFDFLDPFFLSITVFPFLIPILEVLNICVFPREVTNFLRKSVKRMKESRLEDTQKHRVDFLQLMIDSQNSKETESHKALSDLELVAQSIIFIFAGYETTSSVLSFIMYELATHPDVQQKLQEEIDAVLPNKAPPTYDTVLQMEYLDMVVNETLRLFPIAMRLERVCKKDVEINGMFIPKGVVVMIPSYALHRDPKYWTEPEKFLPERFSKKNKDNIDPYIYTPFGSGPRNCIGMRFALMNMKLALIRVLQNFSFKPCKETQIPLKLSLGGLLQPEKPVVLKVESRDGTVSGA

In the experiment the target is Cytochrome P450 3A4 (Homo sapiens) (UniProt P08684). Description: Cytochrome P450 Family 3 Subfamily A Member 4 (CYP3A4) small molecule antagonists: luciferase reporter qHTS assay (AID 1671201). Note: nearly all actives have a fitted effect of over 50% in size. The conditions noted are these: P450-Glo CYP3A4 enzyme, luciferin luminescence, 1 h; series mostly up to 115 µM. The source says:
National Center for Advancing Translational Sciences [NCATS]
U.S. Environmental Protection Agency [EPA]
National Institutes of Environmental Health Sciences [NIEHS]
National Toxicology Program [NTP]
U.S. Food and Drug Administration [FDA]
Cytochrome P450 (CYP) enzymes are membrane-bound hemeproteins that play a key role in metabolism of drugs and xenobiotics. Evaluation of the effect of chemicals on CYP isozymes is useful to minimize the adverse drug reactions and toxicities in drug development process. Tox21 chemicals were tested for their effect on CYP enzyme activities by using P450-Glo (TM) screening systems (Promega Corporation, Madison, WI). These systems provide a luminescent method containing proluciferin substrates and are converted to luciferin products by CYP isozymes. The luciferin products formed are detected with a luciferin detection reagent, and the amount of light produced is proportional to CYP activity. P450-Glo (TM) CYP3A4 screening system (Catalog. No. V9910) was used to detect the compounds that interfere in CYP3A4 activity. The positive control compound used for CYP3A4 assay is ketoconazole (Sigma-Aldrich, St. Louis, MO).
Tox21 Assay Protocol Summary:
Two ul of enzyme-substrate mix was dispensed into medium binding white/solid 1536-well plates (Greiner Bio-One North America Inc., Monroe, NC) using a BioRaptr Flying Reagent Dispenser (FRD, Beckman Coulter, Brea, CA). Compounds dissolved in DMSO and positive control (ketoconazole) were transferred to the assay plates at 23 nl using a Pintool station (Wako, San Diego, CA). The assay plates were incubated at room temperature for 10 min. Then 2 ul of NADPH regeneration solution was added to each well of the assay plates using an FRD and incubated at room temperature for 1 h. The reaction was stopped by adding 4 ul of detection reagent using an FRD and after 20 min incubation at room temperature the luminescence signal was measured using a ViewLux plate reader (Perkin Elmer, Shelton, CT). Data were expressed as relative luminescence units.
(In a reporter assay the amount or activity of a reporter protein is the signal.)
For the compound `O=C1NC2CCCCN2C12CCN(CCCN1c3ccccc3CCc3ccc(Cl)cc31)CC2` (stereo not given), the Potency result was “inactive”.
With `O=C(O)Cc1ccc(OCCNC[C@H](O)c2ccccc2)cc1`, the Potency entry was “inactive”.
Same read-out and setting: the entry for `Cc1ccc(O)cn1` is “inactive”; for `O=C(NO)c1ccccc1` it is “inactive”; for `CC1=C(/C=C/C(C)=C/C=C/C(C)=C\C=O)C(C)(C)CCC1` it is 30 µM (active).
The same measure, in the same setting: to `Cc1cc(=O)[nH]c(=O)[nH]1` belongs “inactive”; to `O=S(=O)(O)CCCN1CCOCC1`, “inactive”.
As for `CC1CNCC(C)O1` (stereo not given), the Potency result was “inactive”.
Same read-out and setting: the entry for `C=CC/C=C/C/C=C/C/C=C/C` is “inactive”; for `CC(=O)Oc1ccc(C2(c3ccc(OC(C)=O)cc3)C(=O)Nc3ccccc32)cc1` it is “inactive”; for `CO[Si](CCC1CCC2OC2C1)(OC)OC` (stereo not given) it is “inactive”.
Same read-out and setting: the entry for `CCCCCCCCCCCC(=O)N(CC)CC` is “inactive”; for `CCc1cccc(CC)c1N(COC)C(=O)CS(=O)(=O)O` it is “inactive”; for `Brc1ccccc1-c1ccccc1` it is “inactive”.
On to `Clc1nc2ccccc2s1`, for which the Potency entry is “inactive”.
In the case of `O=C1OC(OC(=O)c2cccnc2Nc2cccc(C(F)(F)F)c2)c2ccccc21` (stereo not given), the Potency result was “inactive”.
In the case of `O=S(=O)(O)c1cc(S(=O)(=O)O)c2ccc3c(S(=O)(=O)O)cc(S(=O)(=O)O)c4ccc1c2c43`, the activity change, negative = inhibition is 10.6% [at 23.6 µM] (inactive).
Regarding `CCN(CC)CCNc1ccc(CO)c2sc3ccccc3c(=O)c12`, the Potency result was “inactive”.
With `O=C1Nc2ccc(Cl)cc2[C@@](C#CC2CC2)(C(F)(F)F)O1`, the Potency result is “inactive”.
On the same count and under the same terms, the entry for `Nc1ncnc2c1ncn2[C@@H]1O[C@H](COP(=O)(O)O)[C@@H](O)[C@H]1O` is “inactive”.
For the compound `NC(=O)c1ccccc1N`, the Potency result is “inactive”.
The same measure, in the same setting: the figure for `COC(=O)NCCC[Si](OC)(OC)OC` is 28.3 µM (active); for `Nc1ccc2cc3ccc(N)cc3nc2c1` it is 3.99 µM (active).
The same measure, in the same setting: to `CC(C)(c1cc(Br)c(O)c(Br)c1)c1cc(Br)c(O)c(Br)c1` belongs 56.2 µM (active) and inactive.
The same measure, in the same setting: to `O=C1OC(=O)c2ccc3c4c(ccc1c24)C(=O)OC3=O` belongs “inactive”; to `Cc1cc(Nc2ccc(O)cc2)ccc1N`, 7.93 µM (active).
On to `CC1CCCCN1CCCOC(=O)c1ccc(OC2CCCCC2)cc1` (stereo not given), for which the Potency result was “inactive”.
In the case of `CCCCCCCCC(C)=O`, the Potency entry is “inactive”.
On the same count and under the same terms, the figure for `C=CC(=O)OCCOCC(CC)(COCCOC(=O)C=C)COCCOC(=O)C=C` is 0.932 µM (active); for `CC(C)(C)c1cc(CCC(=O)NCCCCCCNC(=O)CCc2cc(C(C)(C)C)c(O)c(C(C)(C)C)c2)cc(C(C)(C)C)c1O` it is 2.83 µM (active); for `c1cc2c3c(c1)ccc1cccc(c13)C2` it is “inactive”.
As for `CC1=CCC(=O)O1`, the Potency result is “inactive”.
With `CCCC(=O)OCC(COC(=O)CCC)OC(=O)CCC`, the Potency result was “inactive”.
Same read-out and setting: the entry for `O=C(O)CC(=O)O` is “inactive”; for `CCCCCCCCCCCCN(CCO)CCO` it is “inactive”.
Same read-out and setting: to `CCCCCCCC/C=C\CCCCCCCC(=O)OCCOC(=O)CCCCCCC/C=C\CCCCCCCC` belongs 10.4 µM (active); to `CO[Si](CCCNCCNCCN)(OC)OC`, “inactive”.
Still for that read-out and setting: the figure for `C=C[C@](C)(O)CC[C@@H]1[C@@]2(C)CCCC(C)(C)[C@@H]2CC[C@@]1(C)O` is 5.03 µM (active); for `CO[C@H]1C=CO[C@@]2(C)Oc3c(C)c(O)c4c(O)c(cc(O)c4c3C2=O)NC(=O)/C(C)=C\C=C/[C@H](C)[C@H](O)[C@@H](C)[C@@H](O)[C@@H](C)[C@H](OC(C)=O)[C@@H]1C` it is 1.27 µM (active).
As for `O=Cc1ccc(F)cc1`, the Potency entry is “inactive”.
